Compounds without any hit were thinned out: in the full panel of roughly 83,000, 20% have a hit.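 Percent growth is the endpoint: 0 to 100 indicates growth inhibition (40 means 60% inhibition), 0 means no net growth, and negative values indicate cell death.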 Unmarked numbers belong to inactive results. The source made the active and inactive calls. How the source made its calls: active means growth percent below 10; inactive means the rest.

What all share (experiment): NCI-60 one-dose screen, 48 h (100 = growth as untreated, 0 = no growth, -100 = all killed)
Holding throughout (settings): 10 µM unless noted

Test [1] relates to SR leukemia.
The test system of test [2] is OVCAR-8 ovarian.
Test [3] deals with OVCAR-5 ovarian.
For test [4], the system named is OVCAR-4 ovarian.
The subject of test [5] is SK-OV-3 ovarian.
The test system of test [6] is IGROV1 ovarian.
Test [7] concerns OVCAR-3 ovarian.
The subject of test [8] is HS 578T breast.
Test [9] concerns NCI/ADR-RES ovarian.
For test [10], the system named is RPMI-8226 leukemia.

For the compound `C=C1CCC2C(C)(CO)C(O)CCC2(C)C1C/C=C1/C(=O)OCC1O/C=C/c1ccccc1` (stereo not given), the growth in test [1] was 27.6%; in test [2] it was 55.3%; in test [3], 93.5%; in test [4], 62.7%; in test [5], 125%; in test [6], 84.1%. The values for the growth in test [7], in test [8] and in test [9] were 75.7%, 96.3% and 73.9%, respectively.

Regarding `NC(N)=N/N=C/c1ccc(-c2ccc(-c3cc(Cl)cc(Cl)c3)s2)cc1`, the growth is 2.59% (active) in test [1]; -9.01% (active) in [10]; 90.5% in [3]; 38.6% in test [4]; -16.7% (active) in [6]; -81.5% (active) in test [7]. For the same compound, the values for the growth in test [8] and in test [9] were 80.8% and -19.2% (active), respectively.

Regarding `CCO/C=N/C1=C(C#N)C(c2ccc(Cl)cc2)c2c(c3ccccc3n(C)c2=O)O1` (stereo not given), the growth in test [1] is 22.7%; in [10], 88.1%; in test [3] it was 85.1%; in [4], 68.6%; in test [5], 81.8%; in test [6] it was 59.1%. The growth in test [7] was 64.3%; in test [8], 65.5%; in [9] it was 57.3%.

Regarding `COc1ccc(S(=O)(=O)n2ccc(-c3ccc4c(c3)CCC(C)(C)O4)n2)cc1OC`, the growth was 60.2% in test [1]; 59% in test [10]; 105% in test [3]; 46% in [4]; 84.3% in test [6]; 70.9% in [7]. Also, the growth in test [8] was 91.5%; in test [9] it was 56.5%.

Consider `CC(C)(C)n1cc(-c2ccnc(NCCNS(=O)(=O)c3ccc(F)cc3)c2)c(-c2cccc(O)c2)n1`, for which the growth in test [1] was 25.5%; in [2], 62.4%; in [3], 68.6%; in test [4], 56.2%; in test [5] it was 79.3%; in [6] it was 68.9%. In addition, the growth in test [7] was 70.5%; in test [8], 60.3%.

In the case of `CC(C)(C)OC(=O)NC(CSCc1ccccc1)C(=O)ON1C(=O)CCC1=O` (stereo not given), the growth in test [1] is 78.4%; in [2], 104%; in test [3], 106%; in test [4] it was 121%; in test [5], 104%; in test [6] it was 114%. Further, the figures for the growth in [7], in test [8] and in [9] were 107%, 115% and 103%, respectively.

With `Clc1cc(Cl)cc(-c2ccc(-c3ccc(/C=N/NC4=NCCN4)cc3)s2)c1`, the growth in test [1] is 8.3% (active); in [10] it was 9.95% (active); in [3] it was 95.2%; in test [4] it was 81%; in test [6], 43.3%; in [7] it was 14.2%. Moreover, the growth in test [8] is 82.1%; in test [9], 45.6%.

As to `O=C1C2(c3ccccc3)C(c3ccccc3)=C(c3ccccc3)C1(c1ccccc1)C1CC=CC12` (stereo not given), the growth was 101% in test [1]; 87.5% in test [2]; 97.9% in test [3]; 69.5% in test [4]; 96.3% in test [5]; 86.9% in test [6]. In addition, the growth was 89.5% in [7] and 106% in [8].

Regarding `CC(C)(C)NCCC(O)c1cc2c(Cl)cc(Cl)cc2c2cc(C(F)(F)F)ccc12` (stereo not given), the growth in test [1] is -77.5% (active); in [10], -40% (active); in [3], -83.2% (active); in test [5], 15.6%; in test [6], -63.2% (active); in test [7], -88.7% (active). For the same compound, the growth in test [8] was -56.9% (active).

For the compound `Cc1ccc(Nc2nnc(-c3ccc(Cl)cc3)o2)c(C)c1`, the growth is 53% in test [1]; 89.6% in [10]; 99% in test [3]; 87.2% in [6]; 82.4% in test [7]; 87.9% in [8]. In test [9], the growth is 45.6%.

Turning to `COc1cc(NC(=O)SC2=NCCS2)cc(OC)c1`, the growth is 93.9% in [1]; 63.2% in test [10]; 97.7% in test [3]; 98% in test [4]; 98% in test [5]; 139% in [6]. Also, the growth in [7] is 113%; in test [8], 99.7%; in test [9], 99%.

In the case of `COc1ccc(-c2ccc(C)n2-c2ccc(-c3nc4cc(Cl)ccc4s3)cc2)cc1`, the growth was 76.9% in test [1]; 104% in test [2]; 74.6% in test [3]; 84.8% in test [4]; 96.7% in test [5]; 54.9% in [6]. Also, the growth in [7] was 109%; in test [8], 103%.

As to `O=[N+]([O-])c1cccc(-c2nc3sccn3c2-c2ccnc(NCCCNS(=O)(=O)c3ccc(Cl)cc3)n2)c1`, the growth in [1] was 60.7%; in test [10] it was 16.2%; in [3], 112%; in [4], 17.5%; in test [5], 96.5%; in [6] it was 43.3%. Besides, the growth in test [7] was 44.5%; in [8], 81.2%; in test [9], 12.6%.

Consider `CC(C)NCCCNC1=C(Cl)C(=O)c2ccccc2C1=O`, for which the growth in test [1] was -22.7% (active); in [2], 56.9%; in test [3] it was 138%; in test [4] it was 84.1%; in [5], 107%; in [6], -51.3% (active). Besides, the values for the growth in test [7], in test [8] and in test [9] were 40.8%, 27.7% and 90.5%, respectively.

Consider `COc1ccc(-c2nc(/C=N/Nc3cc(C)nc4ccc(Cl)cc34)c(C)o2)cc1`, for which the growth in [1] was -5.37% (active); in test [2] it was -82% (active); in [3], -93.3% (active); in [4], -95.3% (active); in [5], 92.5%; in test [6] it was -78.8% (active). The growth in test [7] was -96.9% (active); in test [8], -29.3% (active); in [9], -74.7% (active).

For the origin of these results see PubChem BioAssay (NCI).
